# This is one part of a sample in which hits are shown more often than they occur.
# PI4K2A inh – qHTS for small molecular inhibitors of PI4K2A | Phosphatidylinositol 4-kinase type 2-alpha (Homo sapiens), Q9BTU6 | purified PI4K2A, ADP-Glo luminescence, 1 h; active compounds read low | activity change, negative = inhibition, % at 76.9 µM | hit rate 0.13% among 420,000; in the data active = activity change below about -50%; inconclusive = mostly about -30% to -49%;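 also: -100% = wells without enzyme as full effect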
#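 ADP-Glo luminescence measured ADP generated by PI4K2A enzyme (4 ug/mL before mixing) with 1.2 mM PI substrate (pre-mix) and 300 microM ATP (pre-mix). Tris pH7.5 buffer with MgCl2, Triton X-100; 1 h reaction at ambient temperature.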
# Pin1 inh – qHTS Assay to Find Inhibitors of Pin1 | hit rate 0.009% among 390,000 | Peptidyl-prolyl cis-trans isomerase NIMA-interacting 1 (Homo sapiens), Q13526 | Potency, µM (highest dose often 115 µM), without a hit: at the top dose activity, negative = inhibition, actives largely listed as inhibitors | Pin1 FP peptide displacement, HiFluor488, 10 min; active = well fitted inhibition curve with a large enough effect in the polarisation, with a control signal flat, not every such curve was filed as active; inconclusive = small, poorly fitted or top-dose-only effect, or effect the other way, or a change in a side signal; inactive = no such curve, though single readings can be large or run the other way; the % refers to the polarisation; also: potency is read from the fitted curve at half-maximal effect
# Target sequence (Q13526 whole entry, looked up): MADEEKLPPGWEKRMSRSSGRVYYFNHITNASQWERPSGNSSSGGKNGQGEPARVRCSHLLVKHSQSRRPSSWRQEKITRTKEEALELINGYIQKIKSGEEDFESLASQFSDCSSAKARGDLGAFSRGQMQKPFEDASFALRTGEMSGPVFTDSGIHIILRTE
# PI5P4Ka inh – qHTS for Inhibitors of phosphatidylinositol 5-phosphate 4-kinase (PI5P4K); max response, %; PI5P4Kalpha enzyme, ADP-Glo luminescence, 60 min; active compounds read low; hit rate 1.2% among 330,000; Phosphatidylinositol 5-phosphate 4-kinase type-2 alpha (Homo sapiens), P48426; active = max response of -50% or lower; inconclusive = between -30% and -50%; inactive = -30% or higher; also: value at the top dose of about 77 µM
#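 Single end-point luminescence (ADP-Glo) quantified ADP from PI5P4Kalpha turnover; ATP 5 microM final, 1 h at RT, 0.1% CHAPS and 0.28 mM EGTA in HEPES pH 7.4.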
# Tb PGK inh – qHTS Assay to Find Inhibitors of Phosphoglycerate Kinase | PGK/GAPDH coupled, Kinase-Glo luminescence, 60 min | hit rate 0.043% among 380,000 | Potency, µM (series often up to 57.5 µM), for inactives: at the top dose activity change, negative = inhibition, actives largely listed as inhibitors | Phosphoglycerate kinase, glycosomal (Trypanosoma brucei brucei), P07378; also: potency is read from the fitted curve at half-maximal effect; nearly all actives have a fitted effect of over 60% in size
# Target sequence (P07378 whole entry, looked up): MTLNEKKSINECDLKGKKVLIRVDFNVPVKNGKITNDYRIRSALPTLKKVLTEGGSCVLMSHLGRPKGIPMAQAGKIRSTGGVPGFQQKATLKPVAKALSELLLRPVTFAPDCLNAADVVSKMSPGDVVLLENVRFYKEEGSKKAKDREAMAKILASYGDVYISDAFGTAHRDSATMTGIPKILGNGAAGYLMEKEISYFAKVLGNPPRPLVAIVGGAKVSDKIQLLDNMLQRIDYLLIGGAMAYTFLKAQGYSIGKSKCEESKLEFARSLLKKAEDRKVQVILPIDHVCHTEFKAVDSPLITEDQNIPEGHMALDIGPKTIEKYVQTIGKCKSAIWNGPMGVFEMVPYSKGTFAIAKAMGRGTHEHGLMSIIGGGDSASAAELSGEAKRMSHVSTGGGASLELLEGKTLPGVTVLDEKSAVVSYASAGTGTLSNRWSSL
#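 Recombinant glycosomal PGK reaction used 1,3-bisphosphoglycerate generated in-well by GAPDH (100nM final) in 100mM TEA pH 7.6, 5mM MgCl2, 0.01% Tween-20. After 60 minutes at room temperature, ATP was read by Kinase-Glo Plus luminescence end-point.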
# Tb PFK block – qHTS Assay to Find Inhibitors of T. brucei phosphofructokinase. AID 485367, 2010. T. brucei PFK, ADP-Glo luminescence. Potency, µM (series often up to 57.5 µM), for inactives: at the highest dose activity, negative = inhibition, usual class: inhibitors. hit rate 0.17% among 330,000;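 also: potency is read from the fitted curve at half-maximal effect; 0% = uninhibited 1x PFK enzyme wells and -100% = no-enzyme wells; nearly all actives have a fitted effect of over 60% in size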
#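 Luminescent ADP detection (ADP-Glo, two-step: ATP depletion then ADP-to-ATP conversion for luciferase) reported PFK activity after 45 min room-temperature reaction of 1.25 nM enzyme with 0.5 mM F6P and 0.1 mM ATP at pH 8.0.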
# Starred values were filed as active, the others as inactive; i = inactive; ? = inconclusive; . = not tested or not shown; ! = not confirmed by another sample. Unless noted, calls follow the shape of the dose curve; as a rule, active = well fitted curve in the direction sought with a large enough effect; inconclusive = small, poorly fitted or top-dose-only effect, or another doubt; inactive = no such curve, though single readings can be large; an effect the other way counts as inactive or inconclusive. Unless noted, % is scaled to controls: 0 for no effect and ±100 for the full control effect.
SMILES,PI4K2A inh,Pin1 inh,PI5P4Ka inh,Tb PGK inh,Tb PFK block
CCCn1nnc(NC(=S)NC(=O)/C=C/c2ccco2)n1,-4.7,?,-63.4*,-3.6%,-2.1%
C=Cc1nc(Nc2cc(F)cc(F)c2)nc(NC2CCCC2)n1,.,-0.3%,.,.,.
COCCN1C=C2C(=O)C(C)(OC(=O)CCC(=O)OC)C(=O)C(Br)=C2C=C1c1ccc(OC)cc1 (stereo not drawn),-20.8,?,-23.4,-6.0%,.
CC[C@H](C)[C@H](N)C(=O)O,1.4,.,.,.,.
O=C(CSc1nnc(SCc2cccc3ccccc23)s1)Nc1ccc(Oc2ccccc2)cc1,-2.6,.,.,.,.
Cn1c(=O)[nH]c(=O)c2c1nc(SCC(=O)O)n2CCc1ccccc1,-2.6,-5.1%,-56.7*,1.7%,0.9%
CCOC(=O)C1=C(C)N=c2s/c(=C/c3ccc(OCC(=O)O)c(OC)c3)c(=O)n2C1c1ccc(Cl)cc1 (stereo not drawn),-11.4,?,?,14.1µM*,.
CC(=O)Nc1cc(OC(C)=O)c2nonc2c1OC(C)=O,-53.2*,?,.,-23.5%,0.9%
C/C(=N\NC(=O)c1cc(O)ccc1O)c1cccc(NC(=O)c2cccc(Cl)c2)c1,-3.2,-11.6%,?,-9.3%,-4.7%
CCC(C)n1c(NC(=O)c2ccccc2)c(C#N)c2nc3ccccc3nc21 (stereo not drawn),-56.2*,?,-7.8,-7.2%,-4.8%
CCCCOc1ccc(-c2c(C#N)c(N)[nH]c(=S)c2C#N)cc1,-3.6,0.0%,-95.5*,-8.0%,0.4%
CC1(c2nnc(Cc3ccccc3)o2)CC(c2ccccc2[N+](=O)[O-])=NO1 (stereo not drawn),-6.9,-10.1%,-51.3*,-3.8%,-3.0%
O=S(=O)(Nc1ccc(-c2nc3cccnc3s2)cc1)c1ccccc1F,2.8,17.4%,-29.5,0.7%,19.4%
COc1ccc(Cn2c(NC(=O)c3ccccc3)nc(Cc3ccccc3)c2Cc2ccccc2)cc1,-1.2,.,.,.,.
Cc1cc2c(s1)c1cnn(Cc3ccc(SC(F)(F)F)cc3)c(=O)c1n2C,.,-19.3%,.,.,.
COc1ccc2[nH]c3c(c2c1)CCN[C@]31C(=O)N(Cc2ccccc2)c2ccccc21,3.2,.,.,.,.
Oc1cccc(-c2nnc(-c3cccc(O)c3)nn2)c1,-66.0*,-3.2%,-26.8,?,.
Cn1c2ccccc2c2cc(/C=N/NC(=O)c3cc(O)cc(O)c3)ccc21,-4.7,?,-73.7*,?,-13.3%
OCC1OC(Oc2cccc3ccccc23)C(O)C(O)C1O (stereo not drawn),-8.3,-6.2%,-7.2,-3.2%,0.8%
COC1=CC(=NCl)C=CC1=NCl,?,.,-61.9*,.,.
c1ccc2c(c1)N=C(N1CCN(Cc3ccc4c(c3)OCO4)CC1)c1ccccc1S2,4.0,.,.,.,.
O=C(NC1CCCCN(Cc2ccc(Cl)cc2)C1=O)c1cccc(F)c1 (stereo not drawn),-0.5,.,.,.,.
CCOc1ccc(C2C(C(=O)c3ccc(C)o3)=C(O)C(=O)N2c2cc(C)on2)cc1OC (stereo not drawn),3.8,-11.6%,1.5,-0.6%,2.1%
Cc1ccccc1N=C1NC(=O)/C(=C/c2cccn2-c2cccc(C(=O)O)c2)S1,3.0,?,-87.0*,?,-28.1%
O=C(NCCO)Nc1ccc2nc(-c3ccco3)c(-c3ccco3)nc2c1,.,.,.,.,1.9µM*
SMILES,PI4K2A inh,Pin1 inh,PI5P4Ka inh,Tb PGK inh,Tb PFK block
COc1cc(NC(=O)C2CCN(c3nnc(-n4cccc4)s3)CC2)cc(OC)c1,1.9,.,.,.,.
COc1ccccc1-c1nc(-c2ccccn2)no1,-63.9*,0.0%,?,?,?
Cc1cc(O)c2c(c1O)C(=O)[C@]13C(=C2O)C(=O)[C@@H]2[C@@H](O)[C@H]1[C@@H]1[C@H](O)[C@H]3C(=O)C3=C(O)c4c(O)cc(C)c(O)c4C(=O)[C@]312,-63.5*,?,-90.5*,?,-13.2%
CC(=O)N[C@@H]1C[C@@H]2O[C@H](CO)CC[C@@H]2O[C@@H]1CCc1ccc(-c2ccc(F)cc2)cc1,0.0,.,.,.,.
O=C(O)c1ccc2c(=O)n3c(nc2c1)/C(=C/c1ccc(F)cc1)CC3,-24.1,-10.0%,-16.1,i,4.1%
C#CCOCCOCCOCCNc1nc(N2CCOCC2)nc(N2CCN(C(=O)CCCCCCCCCCNC(=O)[C@H](CO)n3cc(CCCCCN)nn3)CC2)n1,-1.5,-4.2%,-19.5,i,-7.7%
CCOC(=O)N1C(=O)C[C@](Sc2ccc(OC)cc2)(C(=O)N2CCOCC2)[C@H]1c1ccc(OC)cc1,-2.6,.,.,.,.
O=C(CSc1nc2ccccc2o1)N/N=C/c1ccc(O)c(O)c1,-6.6,?,-89.3*,?,1.9%
CCOC(=O)C1CCN(c2nc3ccccc3nc2C(C#N)C(=O)NCCc2ccccc2)CC1 (stereo not drawn),.,.,.,.,9.53µM*
N#Cc1ccc(N2CCN(S(=O)(=O)c3ccc4c(c3)CC(=O)N4)CC2)cc1,.,13.2%,.,.,.
Cc1ccc(NC(=S)c2nc3ccccc3s2)cc1,-82.3*,-4.0%,4.9,-0.5%,1.3%
N#Cc1c(-c2cccc(Cl)c2)[nH]c(=S)[nH]c1=O,-2.0,-5.2%,-77.1*,-3.7%,-3.2%
O=C1NC(=S)S/C1=C\C=C\c1ccc([N+](=O)[O-])o1,-13.6,0.2%,-95.8*,28.2µM*,-12.9%
CC(=O)Nc1cccc(S(=O)(=O)Nc2ccc(C)c(C)c2)c1,.,-2.2%,.,.,.
CCOc1cc(/C=C2/C(=N)N3C(=NC2=O)SN=C3S(C)(=O)=O)ccc1OC(=O)c1ccco1,-2.5,47.1%,?,-6.7%,?
COc1cc(/C=N/N=C2/SCC(=O)N2c2ccc(O)cc2)ccc1O,4.0,-1.0%,-50.1*,-7.9%,-5.5%
COc1cc(OC)c(C2CC(=O)N3CN(c4ccccc4C)CSC3=C2C#N)cc1OC (stereo not drawn),.,.,.,.,-10.1%
Cc1ccc(C(=O)OCn2ncc(Cl)c(Cl)c2=O)cc1,15.7,-0.1%,.,3.6%,-3.9%
Cc1cc2c(s1)c1cnn(Cc3cccc(Cl)c3)c(=O)c1n2C,.,1.5%,.,.,.
O=Cc1ccc(C(=O)OCC(=O)NCc2ccco2)cc1,-1.5,1.8%,-52.7*,i,-4.6%
COc1cccc(C)c1NC(=O)C(OC(=O)CNC(=O)c1ccccc1)c1ccccc1 (stereo not drawn),.,4.9%,.,.,.
Nc1ncnc2c1nc(Sc1ccc(Cl)cc1)n2[C@H]1OC2COP(=O)(O)O[C@@H]2C1O (stereo partly drawn),-1.2,.,.,.,.
COc1cc2c(cc1NC(=O)CSc1nnc(-c3ccccc3F)n1-c1ccc(C)cc1)oc1ccccc12,-12.6,.,.,.,.
Cc1ccc(C(=O)NCCSC(C)(C)C)cc1,-58.8*,-0.7%,3.0,i,-3.7%

# From PubChem
